Assay outcomes from PubChem BioAssay.
In the library only some 11% were active in any assay of this set; here they are far more common.
IMPase inh = membrane-permeable compound that blocks inositol monophosphatase; AID 901; CHO-M1 cells, IP1 accumulation, HTRF TR-FRET ratio; inhibition (IP1 accumulation), % at 46.1 µM; 120,000 tested, under 10 active; active = well fitted curve in the direction sought with a large enough effect in the signal ratio, not every such curve was filed as active; inconclusive = small, poorly fitted or top-dose-only effect, or a change in a side signal; inactive = no such curve, though single readings can be large or run the other way; the % refers to the signal ratio;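 note: cells stimulated with carbachol in lithium chloride buffer; plate controls were DMSO basal wells for no effect and reference inhibitor wells for full effect; higher means more IMPase inhibition seen as more IP1 and lower FRET ratio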
Target sequence (P97697 whole entry, looked up): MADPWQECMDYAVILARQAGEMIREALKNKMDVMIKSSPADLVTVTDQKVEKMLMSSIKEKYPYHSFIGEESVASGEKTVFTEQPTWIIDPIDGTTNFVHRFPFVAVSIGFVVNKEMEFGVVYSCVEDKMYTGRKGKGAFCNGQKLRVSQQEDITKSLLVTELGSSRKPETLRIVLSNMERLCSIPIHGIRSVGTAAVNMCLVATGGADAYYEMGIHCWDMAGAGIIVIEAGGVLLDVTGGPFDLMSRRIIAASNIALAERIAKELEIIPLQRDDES
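In this qHTS, compounds (final up to 46 uM) act on CHO-M1 cells that are then activated through the M1 receptor with carbachol, in pH 7.4 buffer containing 50 mM LiCl, for 30 min. IP1 accumulation is quantified by the IP-One immunoassay.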
PNC assembly inh = blocks assembly of the perinucleolar compartment; PC3M PTB-GFP, PNC prevalence imaging, 16 h; hits give low values; activity change (PNC), negative = inhibition, % at 10 µM; hit rate 3.1% among 140,000; AID 2417;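 active = readout at or below -70, meaning at least 70% loss of cells showing the perinucleolar compartment, a nuclear body marking cancer cells; inconclusive = readout between -30 and a set limit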;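 note: plate controls were DMSO wells for no effect and camptothecin positive control wells for full effect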
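PC3M cells stably expressing PTB-GFP, 750–1000 cells/well, treated 16 h at 37 °C with compound (23 nl of library stock), in duplicate. After paraformaldehyde fixation and Hoechst stain, imaged at 20x; PNC prevalence scored by image analysis.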
ALDH1A1 inh = blocks purified human ALDH1A1 activity | P00352 | Purified ALDH1A1, NADH fluorescence, propionaldehyde substrate | Potency, µM (titrated, usually from 75.3 µM), without a hit: at the top dose activity, negative = inhibition, most hits filed as inhibitors | hit rate 7.3% among 220,000; active = well fitted inhibition curve with a large enough effect, not every such curve was filed as active; inconclusive = small, poorly fitted or top-dose-only effect, or another doubt; inactive = no such curve, though single readings can be large or run the other way;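 note: potency is the fitted concentration of half-maximal effect; plate controls were no enzyme wells and a reference inhibitor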
Target sequence (P00352 whole entry, looked up): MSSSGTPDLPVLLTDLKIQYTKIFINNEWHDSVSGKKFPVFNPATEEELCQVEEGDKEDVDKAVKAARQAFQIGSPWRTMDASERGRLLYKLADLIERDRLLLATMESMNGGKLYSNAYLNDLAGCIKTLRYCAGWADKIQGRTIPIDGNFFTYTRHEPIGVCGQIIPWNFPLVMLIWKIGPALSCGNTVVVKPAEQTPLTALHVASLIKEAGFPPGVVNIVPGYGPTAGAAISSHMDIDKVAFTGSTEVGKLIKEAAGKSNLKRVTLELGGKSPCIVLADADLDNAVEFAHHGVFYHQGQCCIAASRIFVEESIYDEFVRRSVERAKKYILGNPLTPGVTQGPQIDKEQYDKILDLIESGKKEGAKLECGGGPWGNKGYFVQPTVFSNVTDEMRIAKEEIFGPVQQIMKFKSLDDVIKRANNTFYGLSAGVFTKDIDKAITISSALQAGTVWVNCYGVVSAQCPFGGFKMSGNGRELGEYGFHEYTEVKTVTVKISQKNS
HPGD inh = HPGD (human) dehydrogenase inhibition; Potency, µM, without a hit: at the top dose activity change, negative = inhibition, usual class: inhibitors; AID 894; hit rate 4.3% among 150,000; P15428; purified HPGD, NADH fluorescence kinetic, PGE2 substrate; active = well fitted inhibition curve with a large enough effect, not every such curve was filed as active; inconclusive = small, poorly fitted or top-dose-only effect, or another doubt; inactive = no such curve, though single readings can be large or run the other way; note: potency is the fitted concentration of half-maximal effect
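NADH formation kinetics: reaction with 30 uM PGE2 and 1 mM NAD+ (final), 20 nM enzyme, Tris-HCl pH 8 with Tween 20, after 15 min compound preincubation at room temperature. Fluorescence change, last versus first of five reads.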
12-hLO inh = inhibitors of human 12-lipoxygenase (ALOX12); hit rate 0.12% among 150,000; Potency, µM (highest dose often 57.1 µM), inactives show at the highest dose activity change, negative = inhibition, most hits filed as inhibitors; P18054; purified 12-hLO, xylenol orange hydroperoxide absorbance; AID 1452; note: potency is the fitted concentration of half-maximal effect; nearly all actives have a fitted effect of over 55% in size
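Lipoxygenase turnover measured by absorbance at 573 and 405 nm after Fe-XO development. Human 12hLO 150 nM, arachidonate 40 uM, pH 7.0 Hepes buffer with detergent; 15 min compound preincubation, 30 min reaction.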
IMPase Li cell = cell-permeable IMPase inhibitors with lithium potentiation. CHO-M1 cells, IP1 TR-FRET (IP-One), carbachol + lithium. Potency, µM (doses to about 59.4 µM), for inactives: at the top dose activity, negative = IMPase inhibition, most hits filed as inhibitors. hit rate 0.35% among 210,000. AID 1457;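 note: IP1 builds up when IMPase is blocked and the TR-FRET signal falls; potency is the fitted concentration of half-maximal effect; plate controls were basal vehicle for no effect and high inhibitor control for full effect; nearly all actives have a fitted effect of over 50% in size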
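Steps: plate 2000 CHO-M1 cells per well and culture 16–30 h; add compound and lithium; incubate 30 min, 37C; add d2-IP1 tracer and Eu cryptate anti-IP1 antibody in lysis buffer; read after 10 min at room temperature.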
* marks the source's active call; other numbers are inactive results; ? = inconclusive; · = no result given; [ ] = remark or other dose. Unless noted, calls come from the whole dose curve; as a rule, active = well fitted curve in the direction sought with a large enough effect; inconclusive = small, poorly fitted or top-dose-only effect, or another doubt; inactive = no such curve, though single readings can be large; an effect the other way counts as inactive or inconclusive. Unless noted, % is set by controls: 0 for no effect and ±100 for the full control effect.

SMILES | IMPase inh | PNC assembly inh | ALDH1A1 inh | HPGD inh | 12-hLO inh | IMPase Li cell
C[C@@H](CNC(N)=O)NC(N)=O | · | · | 4%[13.5 µM] | -17% | 5%[11.4 µM] | -4%
O=C(c1ccco1)N1CCN(C(=O)c2cccs2)CC1 | -1 | 25 | -5% | -6% | 6% | 21%[38.3 µM]
O=C1c2ccccc2C(=O)N1CCc1nc2ccccc2c(=O)n1-c1ccccn1 | 1 | ? | -2% | -3% | -3% | 5%[38.3 µM]
COc1ccc(C(=O)NC(=S)NCC2CCCO2)cc1 (stereo not given) | · | 40 | ? | 1% | -8% | -3%
Cc1ccc(/C=C(\CCC(=O)O)c2nc3ccccc3s2)cc1[N+](=O)[O-] | · | ? | ? | -8% | -3% | 17%
c1cc2c(cc1C1=NNC(=NC3CC3)SC1)OCCO2 | · | · | 10µM* | · | · | 13%
COc1ccc(C2=NN(C(=O)CSc3nnc(-c4ccccc4F)o3)C(c3ccco3)C2)cc1 (stereo not given) | -6 | ? | ? | -23% | -4% | 7%
CCOC(=O)CSc1nnc(CNC(=O)c2cccs2)n1-c1cccc(C)c1 | -12 | 13 | 17% | -4% | 2% | -7%[38.3 µM]
O=C(NNC(=S)NCc1ccco1)c1cccs1 | -5 | 28 | ? | · | 2% | ·
CC(C)COC(=O)C(C#N)c1nc2ccccc2nc1N1CCN(Cc2ccccc2)CC1 (stereo not given) | 5 | 27 | 13µM* | -15% | 3% | 17%[38.3 µM]
CC(=O)OCC1CCCC2=C(C)C(=O)CCC21COC(C)=O (stereo not given) | · | -109* | 5% | 2% | -1% | -5%
On1onc2c3cc(-c4ccccc4)nc3ccc21 | ? | -9 | 18µM* | -13% | ? | 40%[38.3 µM]
COc1ccc(-c2nsc(SCC(=O)NCC3CCCO3)n2)cc1 (stereo not given) | · | · | 25µM* | · | · | -10%
CN1CCN(c2nc(-c3ccccc3C(F)(F)F)nc3ccccc23)CC1 | · | · | -6% | · | · | 6%
Cc1noc(C)c1C(=O)N1CCC2(CC1)CCN(c1ncccn1)CC2 | · | · | ? | -30% | -1% | 15%
CN(C)c1nc(OCCOC(=O)COc2ccc(Cl)cc2Cl)nc(N(C)C)n1 | 8 | 5 | 10% | -5% | -5% | 23%[38.3 µM]
Cn1c(-c2sc3cc(C(F)(F)F)cnc3c2-c2ccccn2)n[nH]c1=S | · | · | 35µM* | · | · | 2%
Cc1ccc(CCC(=O)Nc2ccccc2F)s1 | · | · | -10% | · | · | 0%
C=CCn1c(SCC(N)=O)nc2scc(-c3ccc(C)o3)c2c1=O | · | · | 10µM* | · | · | 0%
Cc1ccccc1N(CC(=O)N/N=C/c1cc(C)n(-c2ccccc2C)c1C)S(C)(=O)=O | 8 | -23 | 4µM* | ? | -2% | 8%[38.3 µM]
Cc1ccc(-c2nc(S(=O)(=O)c3ccc(Cl)cc3)c(N3CCCCC3)o2)cc1 | -4 | · | · | · | · | ·
CC(=O)N(CC(O)CN(C(C)=O)c1c(I)c(C(=O)NC[C@@H](O)CO)c(I)c(C(=O)NC[C@@H](O)CO)c1I)c1c(I)c(C(=O)NC[C@@H](O)CO)c(I)c(C(=O)NC[C@@H](O)CO)c1I | 1[20.6 µM] | · | -7%[20.9 µM] | 2% | -2%[25.6 µM] | 1%
Cc1cccc(N2C(=O)CC(N3CCN(C(=O)c4ccccc4)CC3)C2=O)c1 (stereo not given) | 3 | 10 | 25µM* | -11% | -6% | 13%[38.3 µM]
CC(=O)c1ccc(Sc2nnnn2-c2ccccc2)c([N+](=O)[O-])c1 | · | -6 | 16µM* | -16% | 3% | 14%
COCCCn1c(SCC(=O)Nc2ccc(C)cc2)nc2ccccc2c1=O | · | · | 1% | · | · | -1%
SMILES | IMPase inh | PNC assembly inh | ALDH1A1 inh | HPGD inh | 12-hLO inh | IMPase Li cell
CN(C)CCn1c(=O)n(Cc2ccco2)c(=O)c2c3c(sc21)CCCCC3 | 10 | 30 | ? | -9% | 1% | 20%[38.3 µM]
COc1ccc(NC(=O)CSc2nnc(Cc3cccn3C)n2-c2ccc(OC)cc2)cc1 | 3 | -17 | 14µM* | -3% | -1% | 0%
O=S(=O)(O)c1ccc2c(N=Nc3cccc4ccccc34)c(O)c(S(=O)(=O)O)cc2c1 | · | · | ? | -30% | 1%[11.4 µM] | 1%
COc1cc(NC(=O)c2cc3nc(-c4ccccc4)cc(-c4ccccc4)n3n2)c(OC)cc1Cl | -10 | · | · | · | · | ·
O=C1CN(C(=O)COC(=O)COc2ccc3c(c2)CCC3)c2ccccc2N1 | -4 | -8 | ? | 14µM* | -6% | -2%[38.3 µM]
CCOc1ccc(C(=O)Nc2c(C(=O)c3ccccc3)oc3ccccc23)cc1 | 5 | · | · | · | · | ·
Cc1ccccc1OCC(O)Cn1nnc2ccccc21 (stereo not given) | 3 | -100* | -2% | -24% | -1% | 3%
COc1cc(NC(=O)c2cc3c(=O)n(C)c4ccccc4c3n2C)cc(OC)c1OC | ? | 24 | ? | ? | 2% | 3.5µM*
CC(=O)SC1CC2=CC(=O)CC[C@]2(C)C2CC[C@@]3(C)[C@@H](CC[C@@]34CCC(=O)O4)C12 (stereo not given in full) | · | · | -1% | -3% | · | -9%
O=C(c1ccc(Cl)c([N+](=O)[O-])c1)N1CCN(Cc2ccc3c(c2)OCO3)CC1 | · | · | 19µM* | · | · | 11%
O=C(c1ccc(Cl)cc1)c1ccc(OCC(=O)N2CCOCC2)cc1 | -8 | 35 | ? | 28µM* | -10% | 35%[38.3 µM]
O=C1N/C(=C/c2ccc(N3CCOCC3)o2)C(=O)N1c1ccccc1 | · | ? | 7.1µM* | ? | -11% | 51%
CCc1c(C)nc(SCC(=O)N2CCCCC2C)[nH]c1=O (stereo not given) | · | · | ? | · | · | 0%
Cc1cccc(NC(=O)CCN2CCN(c3ccccc3F)CC2)c1 | 9 | · | · | · | · | ·
COc1cccc(SCC2(O)CCN(C(=O)c3ccc(Cl)cc3)CC2)c1 | · | · | ? | · | · | 7%
C=CCSC1=N/C(=C\c2ccc(C(=O)O)cc2)C(=O)S1 | · | · | 3.5µM* | · | · | 0%
CCc1ccc(-c2c(C)sc(NC(=O)C3CCC3)c2C#N)cc1 | · | 55 | -22% | -10% | 1% | ?
CCOC(=O)N1CCC(N2C(=O)c3ccc(C(=O)NCc4ccco4)cc3C2=O)CC1 | 5 | -119* | 12µM* | -12% | 5% | 20%
O=C(CCC(=O)CCN1CCCCC1)CCN1CCCCC1 | 8 | ? | 0.63µM* | -4% | -4% | -7%[38.3 µM]
O=C(Cc1cccs1)NCc1ccc(F)cc1 | -2 | 9 | 8% | 25µM* | -8% | -1%[38.3 µM]
Cc1cccc(NC(=O)CN2C(=O)S/C(=C\c3ccccn3)C2=O)c1 | · | · | 4% | · | · | 4%
Cc1ccsc1-c1n[nH]c(=S)n1CC(C)C | · | ? | 25µM* | -18% | -4% | -9%
Cc1cc(/C=C2/NC(=O)N(Cc3ccccc3F)C2=O)c(C)n1-c1ccccn1 | · | 44 | 8.9µM* | ? | -14% | -4%
CCN(CC)CCNC(=O)c1ccc(Cc2nc3ccccc3[nH]2)cc1 | · | · | 11% | 0% | 3% | ·
